How the values were obtained:
[1] = biological target: Serine/threonine-protein kinase PAK 6 (Homo sapiens) (UniProt Q9NQU5); conditions: at 1 µM;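 also: values are mean percent inhibition of PAK6 kinase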
[2] = test system: Tyrosine-protein kinase ABL1 (Homo sapiens), P00519 [E255K]; conditions: at 0.1 µM
[3] = test system: Tyrosine-protein kinase ABL1 (Homo sapiens), P00519 [E255K]; conditions: at 1 µM
[4] = test system: Tyrosine-protein kinase ABL1 (Homo sapiens), P00519 [H396P]; conditions: at 0.1 µM
[5] = test system: Tyrosine-protein kinase ABL1 (Homo sapiens), P00519 [H396P]; conditions: at 1 µM
[6] = test system: Tyrosine-protein kinase ABL1 (Homo sapiens), P00519 [M351T]; conditions: at 0.1 µM
[7] = test system: Tyrosine-protein kinase ABL1 (Homo sapiens), P00519 [M351T]; conditions: at 1 µM
[8] = test system: Tyrosine-protein kinase ABL1 (Homo sapiens), P00519 [Q252H]; conditions: at 0.1 µM
[9] = test system: Tyrosine-protein kinase ABL1 (Homo sapiens), P00519 [Q252H]; conditions: at 1 µM
[10] = test system: Tyrosine-protein kinase ABL1 (Homo sapiens), P00519 [T315I]; conditions: at 0.1 µM
[11] = test system: Tyrosine-protein kinase ABL1 (Homo sapiens), P00519 [T315I]; conditions: at 1 µM
[12] = test system: Tyrosine-protein kinase ABL1 (Homo sapiens), P00519 [Y253F]; conditions: at 0.1 µM
[13] = test system: Tyrosine-protein kinase ABL1 (Homo sapiens), P00519 [Y253F]; conditions: at 1 µM
[14] = biological target: Tyrosine-protein kinase ABL1 (Homo sapiens) (UniProt P00519); conditions: at 0.1 µM
[15] = biological target: Tyrosine-protein kinase ABL1 (Homo sapiens) (UniProt P00519); conditions: at 1 µM
[16] = biological target: ALK tyrosine kinase receptor (Homo sapiens) (UniProt Q9UM73); conditions: at 0.1 µM
Chain of ALK tyrosine kinase receptor (Homo sapiens) (Q9UM73 19-1620 limits assumed): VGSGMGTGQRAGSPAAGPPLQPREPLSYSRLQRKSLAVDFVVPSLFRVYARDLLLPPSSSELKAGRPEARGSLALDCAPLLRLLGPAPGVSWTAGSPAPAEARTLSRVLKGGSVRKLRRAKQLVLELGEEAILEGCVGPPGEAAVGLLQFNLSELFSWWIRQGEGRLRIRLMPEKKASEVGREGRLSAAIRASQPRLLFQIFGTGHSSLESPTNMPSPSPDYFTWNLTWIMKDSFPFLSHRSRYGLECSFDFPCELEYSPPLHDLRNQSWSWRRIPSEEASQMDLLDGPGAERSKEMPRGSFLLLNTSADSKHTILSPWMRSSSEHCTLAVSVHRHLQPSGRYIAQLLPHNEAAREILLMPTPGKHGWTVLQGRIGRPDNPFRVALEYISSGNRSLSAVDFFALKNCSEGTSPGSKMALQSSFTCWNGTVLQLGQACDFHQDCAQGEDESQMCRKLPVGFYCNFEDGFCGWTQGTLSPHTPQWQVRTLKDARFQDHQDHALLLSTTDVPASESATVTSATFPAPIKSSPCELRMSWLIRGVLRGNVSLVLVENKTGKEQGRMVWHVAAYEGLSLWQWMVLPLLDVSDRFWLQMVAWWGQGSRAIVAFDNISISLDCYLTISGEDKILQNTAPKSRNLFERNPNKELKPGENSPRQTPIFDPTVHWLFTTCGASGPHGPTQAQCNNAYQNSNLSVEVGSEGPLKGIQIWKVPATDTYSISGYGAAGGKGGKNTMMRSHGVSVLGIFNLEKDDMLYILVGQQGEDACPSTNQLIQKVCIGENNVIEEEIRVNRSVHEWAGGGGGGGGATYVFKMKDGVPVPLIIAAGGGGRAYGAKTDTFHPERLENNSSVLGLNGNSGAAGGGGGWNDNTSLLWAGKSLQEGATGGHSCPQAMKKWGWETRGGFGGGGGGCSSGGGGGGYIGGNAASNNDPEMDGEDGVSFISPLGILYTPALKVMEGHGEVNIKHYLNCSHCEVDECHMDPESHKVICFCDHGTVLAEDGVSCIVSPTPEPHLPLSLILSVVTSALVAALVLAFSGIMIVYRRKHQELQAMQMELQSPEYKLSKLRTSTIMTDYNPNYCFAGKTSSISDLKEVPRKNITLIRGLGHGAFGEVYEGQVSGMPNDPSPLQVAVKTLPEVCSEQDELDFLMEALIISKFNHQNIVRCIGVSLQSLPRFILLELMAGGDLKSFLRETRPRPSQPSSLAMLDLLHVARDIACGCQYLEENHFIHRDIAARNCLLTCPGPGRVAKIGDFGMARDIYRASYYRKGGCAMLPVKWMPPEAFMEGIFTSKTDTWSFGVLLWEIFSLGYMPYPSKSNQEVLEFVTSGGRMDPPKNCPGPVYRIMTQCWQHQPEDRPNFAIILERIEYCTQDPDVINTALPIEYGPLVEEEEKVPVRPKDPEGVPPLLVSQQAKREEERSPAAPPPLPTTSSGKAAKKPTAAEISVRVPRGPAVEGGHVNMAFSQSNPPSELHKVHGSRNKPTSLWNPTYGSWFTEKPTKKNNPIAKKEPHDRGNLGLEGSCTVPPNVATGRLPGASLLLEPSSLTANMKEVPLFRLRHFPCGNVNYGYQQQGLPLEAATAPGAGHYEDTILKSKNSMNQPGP

[17] = biological target: ALK tyrosine kinase receptor (Homo sapiens) (UniProt Q9UM73); conditions: at 1 µM
[18] = biological target: Tyrosine-protein kinase ABL2 (Homo sapiens) (UniProt P42684); conditions: at 0.1 µM
Chain of Tyrosine-protein kinase ABL2 (Homo sapiens) (P42684 whole entry): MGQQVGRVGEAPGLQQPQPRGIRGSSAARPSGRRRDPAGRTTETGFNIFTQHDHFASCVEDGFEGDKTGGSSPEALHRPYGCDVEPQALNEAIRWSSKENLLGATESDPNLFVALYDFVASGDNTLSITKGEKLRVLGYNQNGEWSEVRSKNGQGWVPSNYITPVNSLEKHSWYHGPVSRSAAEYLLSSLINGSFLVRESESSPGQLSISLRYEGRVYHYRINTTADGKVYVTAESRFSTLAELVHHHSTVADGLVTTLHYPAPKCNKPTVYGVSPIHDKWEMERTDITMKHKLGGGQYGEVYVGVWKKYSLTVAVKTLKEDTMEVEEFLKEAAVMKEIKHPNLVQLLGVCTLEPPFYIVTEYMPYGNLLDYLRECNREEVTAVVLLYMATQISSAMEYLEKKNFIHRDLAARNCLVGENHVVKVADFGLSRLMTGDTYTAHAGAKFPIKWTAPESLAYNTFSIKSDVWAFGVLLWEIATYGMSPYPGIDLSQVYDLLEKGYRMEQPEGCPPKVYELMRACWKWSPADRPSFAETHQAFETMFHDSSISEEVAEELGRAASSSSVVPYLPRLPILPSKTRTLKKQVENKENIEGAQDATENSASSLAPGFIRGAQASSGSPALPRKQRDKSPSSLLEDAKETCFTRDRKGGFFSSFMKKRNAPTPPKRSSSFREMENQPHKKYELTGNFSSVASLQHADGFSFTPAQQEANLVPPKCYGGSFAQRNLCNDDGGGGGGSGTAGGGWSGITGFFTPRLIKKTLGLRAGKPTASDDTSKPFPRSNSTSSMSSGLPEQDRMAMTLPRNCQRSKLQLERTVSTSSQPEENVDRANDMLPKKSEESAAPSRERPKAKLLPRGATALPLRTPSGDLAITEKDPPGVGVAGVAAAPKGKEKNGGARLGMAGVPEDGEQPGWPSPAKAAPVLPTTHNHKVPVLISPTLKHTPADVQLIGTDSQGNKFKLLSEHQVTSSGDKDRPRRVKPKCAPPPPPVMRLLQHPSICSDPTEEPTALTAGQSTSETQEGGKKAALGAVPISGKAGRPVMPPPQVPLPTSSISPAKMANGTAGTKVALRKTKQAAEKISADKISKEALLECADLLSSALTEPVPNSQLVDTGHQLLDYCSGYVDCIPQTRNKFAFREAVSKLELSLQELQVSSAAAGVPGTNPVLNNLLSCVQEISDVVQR

[19] = biological target: Tyrosine-protein kinase ABL2 (Homo sapiens) (UniProt P42684); conditions: at 1 µM
[20] = biological target: Tyrosine-protein kinase receptor UFO (Homo sapiens) (UniProt P30530); conditions: at 0.1 µM;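 also: values are mean percent inhibition of AXL from the GSK PKIS screen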
Chain of Tyrosine-protein kinase receptor UFO (Homo sapiens) (P30530 whole entry): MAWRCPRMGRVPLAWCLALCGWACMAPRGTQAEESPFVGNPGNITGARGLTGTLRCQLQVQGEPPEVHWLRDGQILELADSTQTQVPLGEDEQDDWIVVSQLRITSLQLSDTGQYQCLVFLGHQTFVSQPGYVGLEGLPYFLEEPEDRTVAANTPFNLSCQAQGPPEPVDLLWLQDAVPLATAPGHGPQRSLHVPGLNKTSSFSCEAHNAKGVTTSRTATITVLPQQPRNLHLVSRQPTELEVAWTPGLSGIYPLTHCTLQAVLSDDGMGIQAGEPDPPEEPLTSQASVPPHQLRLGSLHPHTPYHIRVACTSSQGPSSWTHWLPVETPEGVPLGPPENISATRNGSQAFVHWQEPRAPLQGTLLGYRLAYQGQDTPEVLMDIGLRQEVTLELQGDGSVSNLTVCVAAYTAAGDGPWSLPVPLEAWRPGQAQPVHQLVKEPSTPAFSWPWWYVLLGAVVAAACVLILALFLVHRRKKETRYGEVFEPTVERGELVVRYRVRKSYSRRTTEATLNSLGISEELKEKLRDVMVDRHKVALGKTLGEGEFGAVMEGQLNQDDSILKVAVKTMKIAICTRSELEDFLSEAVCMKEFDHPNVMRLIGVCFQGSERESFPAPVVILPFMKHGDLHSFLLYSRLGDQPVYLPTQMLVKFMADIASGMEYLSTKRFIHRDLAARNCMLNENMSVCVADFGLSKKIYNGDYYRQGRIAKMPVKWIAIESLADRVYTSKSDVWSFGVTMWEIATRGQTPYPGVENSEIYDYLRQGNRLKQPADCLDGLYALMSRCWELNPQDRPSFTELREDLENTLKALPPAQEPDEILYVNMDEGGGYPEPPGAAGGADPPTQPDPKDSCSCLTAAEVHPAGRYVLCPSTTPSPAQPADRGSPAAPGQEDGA

Chain of Serine/threonine-protein kinase PAK 6 (Homo sapiens) (Q9NQU5 whole entry, looked up): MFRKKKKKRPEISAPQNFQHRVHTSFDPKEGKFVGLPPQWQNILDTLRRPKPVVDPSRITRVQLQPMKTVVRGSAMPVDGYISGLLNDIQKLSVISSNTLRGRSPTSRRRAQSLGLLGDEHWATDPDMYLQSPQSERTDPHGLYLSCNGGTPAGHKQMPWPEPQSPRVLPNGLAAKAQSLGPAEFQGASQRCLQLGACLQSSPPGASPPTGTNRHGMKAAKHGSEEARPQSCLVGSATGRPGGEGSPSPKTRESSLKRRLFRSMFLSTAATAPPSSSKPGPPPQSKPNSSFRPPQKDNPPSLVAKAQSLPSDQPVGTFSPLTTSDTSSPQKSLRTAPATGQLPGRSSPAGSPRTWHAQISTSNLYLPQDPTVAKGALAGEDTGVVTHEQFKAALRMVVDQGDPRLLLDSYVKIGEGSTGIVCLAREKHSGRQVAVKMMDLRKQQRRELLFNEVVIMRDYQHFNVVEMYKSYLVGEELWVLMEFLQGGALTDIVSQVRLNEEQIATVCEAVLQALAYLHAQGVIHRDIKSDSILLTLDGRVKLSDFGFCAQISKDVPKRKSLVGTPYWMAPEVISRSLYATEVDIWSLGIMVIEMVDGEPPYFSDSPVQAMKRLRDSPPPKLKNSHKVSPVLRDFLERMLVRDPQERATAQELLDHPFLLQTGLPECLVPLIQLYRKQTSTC

SMILES	inhibition [1]	inhibition [2]	inhibition [3]	inhibition [4]	inhibition [5]	inhibition [6]	inhibition [7]	inhibition [8]	inhibition [9]	inhibition [10]	inhibition [11]	inhibition [12]	inhibition [13]	inhibition [14]	inhibition [15]	inhibition [16]	inhibition [17]	inhibition [18]	inhibition [19]	inhibition [20]
COc1cc(/C=N/Nc2ncnc3[nH]ncc23)ccc1O	4.44%	36.5%	83.4%	45.9%	87.6%	42.9%	87.9%	47.9%	88.3%	8.14%	47.4%	52.5%	87.3%	35.1%	78.9%	1.72%	8.84%	15.6%	65.7%	-3.29%
Cc1ccc2c(-c3ccnc(Nc4ccccc4)n3)c(-c3ccc(F)cc3)nn2n1	5.13%	3.13%	15.7%	7.21%	36%	15.1%	56.4%	12%	49.9%	4.75%	20.2%	11.5%	42.2%	5.24%	35.5%	2.29%	5.55%	4.61%	34.1%	-5.33%
COc1ccc(-c2nn3ncccc3c2-c2ccnc(Nc3ccc4c(c3)OCCO4)n2)cc1	-1.85%	-0.56%	13.9%	3.27%	34.6%	20.9%	63.3%	11.9%	55%	2.65%	32.3%	2.95%	33.3%	2.5%	25.8%	8.08%	35.2%	5.47%	33.2%	1.61%
Fc1ccc(-c2nn3ncccc3c2-c2ccnc(Nc3ccc4c(c3)OCCO4)n2)cc1	-1.03%	10.2%	40.9%	25.5%	69.9%	38.6%	81%	31%	75.2%	14.1%	53.4%	29.3%	72.2%	11.8%	62.6%	4.64%	7.86%	10.4%	56.1%	-9.81%
CCn1c(-c2nonc2N)nc2c(C#CC(C)(C)O)ncc(OC3CCNCC3)c21	76%	-0.7%	-0.01%	2.05%	2.1%	-0.57%	0.51%	0.98%	0.41%	2.72%	1.99%	-0.54%	0.66%	4.72%	3.17%	1.83%	4.92%	2.02%	3.67%	-1.51%
CCN1CCC(CC(=O)Nc2n[nH]c3nnc(-c4cccc(F)c4F)cc23)CC1	0.04%	1.76%	1.65%	2.63%	4.15%	-0.03%	3.11%	2.12%	3.13%	2.02%	3.8%	3.03%	2.59%	4%	4.16%	2.51%	0.86%	3.37%	3.96%	0.47%
